# Test results as given in ChEMBL document CHEMBL3988442, “University of Dundee, Small-Polar-MMV Screening Library” (2021).
# Biological target: T1, Methionyl-tRNA synthetase, putative (Leishmania donovani (strain BPK282A1)) (UniProt E9BF75)
# T1 sequence (whole entry): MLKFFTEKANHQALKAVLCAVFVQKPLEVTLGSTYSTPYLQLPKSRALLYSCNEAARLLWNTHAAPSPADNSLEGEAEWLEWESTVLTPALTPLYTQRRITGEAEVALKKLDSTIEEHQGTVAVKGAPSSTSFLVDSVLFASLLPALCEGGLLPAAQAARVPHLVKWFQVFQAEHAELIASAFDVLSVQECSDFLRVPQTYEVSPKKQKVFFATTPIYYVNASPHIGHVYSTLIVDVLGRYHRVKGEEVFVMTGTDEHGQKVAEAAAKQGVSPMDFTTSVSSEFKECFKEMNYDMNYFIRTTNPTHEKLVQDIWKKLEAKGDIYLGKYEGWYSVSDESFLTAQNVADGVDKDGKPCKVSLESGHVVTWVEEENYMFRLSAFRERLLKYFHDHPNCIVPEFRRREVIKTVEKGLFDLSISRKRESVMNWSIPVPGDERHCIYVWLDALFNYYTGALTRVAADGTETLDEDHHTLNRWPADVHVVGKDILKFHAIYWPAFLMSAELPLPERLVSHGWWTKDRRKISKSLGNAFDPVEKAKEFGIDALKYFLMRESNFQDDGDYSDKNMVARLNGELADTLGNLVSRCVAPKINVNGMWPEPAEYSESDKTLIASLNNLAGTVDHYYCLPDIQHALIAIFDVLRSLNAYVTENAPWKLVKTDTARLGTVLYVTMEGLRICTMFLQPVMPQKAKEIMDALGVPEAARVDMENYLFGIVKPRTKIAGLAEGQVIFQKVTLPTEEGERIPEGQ
# Assay: Leishmania donovani Methionine tRNA synthetase (LdMetRS):v7. Dose response assay
# Format: functional
# Parameters: conc 80 nM, time 150 minutes
compound,measurement,setting,value
Cc1ccc(N2CCCC(N(C)c3ncnc4c3CCC4)C2)nn1 (stereo not drawn),PXC50,MAX_EFFECT 10.79812207,< 4
same,PXC50,MAX_EFFECT 20.18518519,< 4
CCc1cc2c(NCCCN(C)C)nc(C)nc2s1,PXC50,MAX_EFFECT 11.55778894,< 4
same,PXC50,MAX_EFFECT 12.03931204,< 4
CCN(CC)c1ccc2ccc(C(=O)N(CCOC)CCOC)cn12,PXC50,MAX_EFFECT 40.55555556,< 4
same,PXC50,MAX_EFFECT 42.72300469,< 4
O=C(C1CCC1)N1CCC(c2ncc3c(n2)CCNC3)CC1,PXC50,MAX_EFFECT 30.83900227,< 4
same,PXC50,MAX_EFFECT 33.27102804,< 4
CC(C)C[C@H]1COc2ccccc2C(c2ccccc2)=N1,PXC50,MAX_EFFECT 7.8891258,< 4
same,PXC50,MAX_EFFECT 10.97308489,< 4
Fc1ccc(CN2CCC(F)(F)C3(CCN(c4cnccn4)C3)C2)cc1 (stereo not drawn),PXC50,MAX_EFFECT 10.88435374,< 4
same,PXC50,MAX_EFFECT 11.21495327,< 4
Nc1noc2ccc(-c3cnc4ccc(Cl)nn34)cc12,PXC50,MAX_EFFECT 1.526717557,< 4
same,PXC50,MAX_EFFECT 4.824561404,< 4
Cc1nccn1CCCn1cncc1-c1ccc2c(c1)CC(C)N2C (stereo not drawn),PXC50,MAX_EFFECT 28.57142857,< 4
same,PXC50,MAX_EFFECT 43.36448598,< 4
Cc1nc(N(C)Cc2cccnc2)c2c(C)c(C)sc2n1,PXC50,MAX_EFFECT 19.78609626,< 4
same,PXC50,MAX_EFFECT 20.76502732,< 4
CN(C)C(=O)C1CCN(c2cncc(-n3cccn3)n2)CC1,PXC50,MAX_EFFECT 5.700712589,< 4
same,PXC50,MAX_EFFECT 11.44366197,< 4
CC(C)C[C@H](N)CNc1cccnc1Oc1ccc(Cl)cc1,PXC50,MAX_EFFECT 7.660455487,< 4
same,PXC50,MAX_EFFECT 9.168443497,< 4
CS(=O)(=O)N1CCN(c2ccc3ccc(C(=O)NC4CCCC4)cn23)CC1,PXC50,"BOTTOM 3.919126037, HILLSLOPE 1.949141012, MAX_EFFECT 63.17460317, TOP 66.86118232",4.76
same,PXC50,"BOTTOM 4.67001684, HILLSLOPE 2.010919918, MAX_EFFECT 67.58893281, TOP 64.90205504",5
CCc1nc(NCCCN(C)C)c2cc(CC)sc2n1,PXC50,MAX_EFFECT 9.547738693,< 4
same,PXC50,MAX_EFFECT 12.53071253,< 4
FC1(F)CCN(Cc2ccccn2)CC12CCN(c1ncccn1)C2 (stereo not drawn),PXC50,MAX_EFFECT 3.628117914,< 4
same,PXC50,MAX_EFFECT 16.82242991,< 4
CCOc1ccc(CN(C)Cc2nc(N)c3c(C)c(C)sc3n2)cc1,PXC50,MAX_EFFECT 7.466666667,< 4
same,PXC50,MAX_EFFECT 8.994708995,< 4
Cn1cc(CN2CCC(F)(F)C3(CCN(c4ncc(F)cn4)C3)C2)cn1 (stereo not drawn),PXC50,MAX_EFFECT 3.286384977,< 4
same,PXC50,MAX_EFFECT 5.740740741,< 4
CC(C)C[C@@H](COc1cccc(F)c1Oc1ccc(Cl)cc1)NS(C)(=O)=O,PXC50,MAX_EFFECT 6.609808102,< 4
same,PXC50,MAX_EFFECT 8.902691511,< 4
CC1CCc2c(Cl)cc(Cl)c(O)c2N1 (stereo not drawn),PXC50,MAX_EFFECT 23.76425856,< 3
same,PXC50,MAX_EFFECT 24.40604752,< 3
CN(c1ncnc2c1cnn2C)C1CCCN(c2cccnn2)C1 (stereo not drawn),PXC50,MAX_EFFECT 40.92592593,< 4
same,PXC50,MAX_EFFECT 46.94835681,< 4
CC(C)C[C@H](N)COc1ccccc1C(=O)c1ccccc1,PXC50,MAX_EFFECT 1.863354037,< 4
same,PXC50,MAX_EFFECT -0.213219616,< 4
CC(C)(CN)COc1cccc(F)c1Oc1ccc(Cl)cc1,PXC50,MAX_EFFECT 16.84434968,< 4
same,PXC50,MAX_EFFECT 20.08281573,< 4
Cc1nnc(NCC2(c3ccccc3)CCC2)c(C#N)c1C,PXC50,MAX_EFFECT 19.71830986,< 4
same,PXC50,MAX_EFFECT 20.92592593,< 4
Cc1nc(NCC(=O)O)c2c3c(sc2n1)CCC3,PXC50,MAX_EFFECT 4.834605598,< 4
same,PXC50,MAX_EFFECT 5.289672544,< 4
CCn1ncc(-c2cc(C(F)(F)F)nc(N3CCC(N)CC3)n2)c1C,PXC50,MAX_EFFECT 0.522193211,< 4
same,PXC50,MAX_EFFECT 1.305483029,< 4
CC(C)C[C@@H](N)COc1cccc(F)c1Oc1cccc(Cl)c1,PXC50,"BOTTOM 1.372222408, HILLSLOPE 1.087653332, MAX_EFFECT 50.72463768, TOP 100.0",4.03
same,PXC50,"BOTTOM -0.306407193, HILLSLOPE 1.563618531, MAX_EFFECT 56.92963753, TOP 100.0",4.11
Cc1cc2c(N3CCC(C(N)=O)CC3)nc(-c3cccnc3)nc2s1,PXC50,MAX_EFFECT 10.38251366,< 4
same,PXC50,MAX_EFFECT 13.36898396,< 4
CCc1nc(NCc2ccccn2)c2cc(C)sc2n1,PXC50,MAX_EFFECT 5.651105651,< 4
same,PXC50,MAX_EFFECT 6.030150754,< 4
Cc1nc(N2CCNC(=O)CC2C)c2c(-c3ccccc3)csc2n1 (stereo not drawn),PXC50,MAX_EFFECT 10.43256997,< 4
same,PXC50,MAX_EFFECT 12.34256927,< 4
Cc1nc(N2CCNC(=O)C2)c2c(CC(C)C)csc2n1,PXC50,MAX_EFFECT 4.371584699,< 4
same,PXC50,MAX_EFFECT 6.951871658,< 4
Cc1nc(N(C)CC(=O)NC2CC2)c2c3c(sc2n1)CCCC3,PXC50,MAX_EFFECT 4.761904762,< 4
same,PXC50,MAX_EFFECT 5.333333333,< 4
Cc1ccc(-c2cc(C(F)(F)F)nc(NCCN(C)C)n2)cc1,PXC50,MAX_EFFECT 8.163265306,< 4
same,PXC50,MAX_EFFECT 8.333333333,< 4
O=C(NCC1CCCCC1)c1cc(=O)c2cc(O)ccc2o1,PXC50,MAX_EFFECT 0.575815739,< 4
same,PXC50,MAX_EFFECT 4.306220096,< 4
CS(=O)(=O)N1CCN(c2ccc3ccc(C(=O)NCc4ccccc4)cn23)CC1,PXC50,"BOTTOM 9.61795032, HILLSLOPE 2.1052237, MAX_EFFECT 58.50091408, TOP 60.20064035",4.73
same,PXC50,"BOTTOM -0.0629, HILLSLOPE 2.117070317, MAX_EFFECT 53.11004785, TOP 51.4182088",5.1
FC(F)(F)c1nc(N2CCCCCC2)nc2c1CCCCC2,PXC50,MAX_EFFECT 4.325699746,< 4
same,PXC50,MAX_EFFECT 5.793450882,< 4
